Measurements as given in ChEMBL document CHEMBL4513216, “Probing the Open Global Health Chemical Diversity Library for Multistage-Active Starting Points for Next-Generation Antimalarials” (ACS Infect Dis, 2020).
Out of some 69,000 compounds screened, about 8,600 (12%) showed an effect of 50% or more. Only a selection was taken, and strong results are over-represented in it overall.

The compounds below were run on Plasmodium berghei (assay: Screen against P. berghei liver stage (PbLuc), transformed with Luciferase, at 10uM). Details: tested at 10 uM.
Format: functional, HepG2

SMILES	INHIBITION
CN(CCNc1cc(N2CCCC2CO)ncn1)Cc1ccccc1 (centres undefined)	-21.2%
CC(C)CNC(=O)c1cn(C(C)C)cc2c(=O)[nH]nc1-2	36.8%
O=C(c1cnccn1)N1CCCC2(CCN(Cc3ccsc3)C2)C1 (centres undefined)	-15.2%
CCc1nnc(NC(=O)Cc2c(C)nc(C)[nH]c2=O)s1	13.75%
CC(C)c1cc(CN2CCC(N)CC2)on1	41.2%
Cc1ccc(F)c(NC(=O)CCC(=O)N(C)Cc2nc(C)c[nH]2)c1	53.9%
O=C(Cn1c(=O)n(Cc2ccco2)c2ncccc21)NC1CCCCC1	53.5%
CN(Cc1ccco1)[C@@H]1CN(Cc2cccs2)C[C@@H]2CCCO[C@@H]21	31.4%
Cc1cc(NC(=O)NCC(c2ccccc2)N2CCOCC2)n(C)n1 (centres undefined)	-2.53%
O=C(NCCNc1cnccn1)N1CCN(Cc2cccnc2)CC1	65.5%
Cn1cccc1C(=O)NCc1cn2c(n1)CN(C(=O)c1ccsc1)CC2	61.1%
Cc1ccc2cccc(C(=O)NCCOCC3CC3)c2n1	-58.5%
O=C(Nc1ccc(Br)cc1F)c1cc(CN2CCOCC2)on1	-43.7%
O=C(C[C@@H]1COC[C@H]2CN(Cc3cccnc3)C[C@@H]12)N1CCCC1	-11.6%
Cc1ccc(-c2noc(CN3CCC(N4CCNC4=O)CC3)n2)cc1	86.8%
COc1ccc(Cl)cc1-n1c(COC(C)C)n[nH]c1=O	26.4%
Fc1ccc(CN2CCn3cc(Cn4cccn4)nc3C2)cc1	-53.6%
COc1cc(F)c(CN2CC[C@@](O)(C3CC3)[C@H](C)C2)cc1OC	-39.2%
c1ccc(N2CCOC3(CCCN(c4nncs4)C3)C2)nc1 (centres undefined)	3.95%
CC(NCc1cccc2c1OCCO2)c1cc2c(cc1Br)OCCO2 (centres undefined)	4.15%
Cc1n[nH]c(C)c1-c1nccnc1CC1CCN(S(C)(=O)=O)C1 (centres undefined)	-3.31%
COc1cccc2c1ccn2CC(=O)N1CCCC(C(=O)O)C1 (centres undefined)	31.7%
CC(NC(=O)N1CCCN(Cc2cccs2)CC1)c1cccnc1 (centres undefined)	6.92%

SMILES	INHIBITION
CCC(CO)Nc1nc(C(F)F)nc2ccccc12 (centres undefined)	8.41%
Cc1ncsc1C(=O)NCCNc1ncccn1	34.7%
Cc1nc(C2CCCN(C(=O)c3ccc(N4CCCC4)nn3)C2)no1 (centres undefined)	-19.4%
COC(=O)CCCC(=O)N1CCC(CO)(CCc2ccccc2)CC1	30.7%
CCc1cc(=O)[nH]c(-c2ccc(NCCC(C)O)nc2)n1 (centres undefined)	36.9%
Clc1cccc(Cl)c1-c1nnc(CNCCn2cccn2)o1	-48.4%
Cc1cccc(CN2CCOCC3(CCN(C4CCOCC4)C3)C2)c1 (centres undefined)	-35.9%
CCOCCN1C[C@H](c2cccc(OC)c2)[C@@H](N)C1	39.9%
COCCN1CC2(CCCN(c3ncc(Cl)cc3F)C2)CCC1=O (centres undefined)	78.5%
CCS(=O)(=O)N1CCCC(Cc2cnccn2)C1 (centres undefined)	56%
CCCn1ccnc1-c1cccc(NC(=O)[C@H]2CCC(=O)N2)c1	24.3%
CCC(=O)c1ccc(OCC(=O)NCC2CC(CC)=NO2)cc1 (centres undefined)	52.6%
Cc1ccc2nc(CN3CCCCC3C(=O)N3CCOCC3)cn2c1 (centres undefined)	20%
CCc1nnsc1C(=O)NCc1nnc2n1CCC2	60%
O=C(CCc1ccccc1Cl)NS(=O)(=O)c1ccc2c(c1)OCCO2	-19.265%
Cc1ccc(CN(C)C(=O)c2scnc2C)cc1	-11.19%
COCC(=O)N1C[C@@H](c2cccc(OC)c2)[C@@]2(CCCCC(=O)N2)C1	-4.87%
CCCN(C)S(=O)(=O)N1CCCC1c1ccco1 (centres undefined)	10.47%
Cc1cc(C(=O)N2CCn3cc(CN4CCOCC4)nc3C2)no1	68.4%
Cc1nn(C)c2nc(-c3ccccn3)nc(NC[C@@H]3CCCO3)c12	10.4%
Cc1ncsc1CN1CCn2c(COc3cccnc3)cnc2C1C (centres undefined)	58.7%
CCCC1(CO)CCCN(c2ncnc3c2c(C)nn3C)C1 (centres undefined)	25.9%
CCCn1c(N2CCCCC2)nc2c(C)nn(C)c2c1=O	35.9%

SMILES	INHIBITION
CCc1[nH]nc(NC(=O)c2cc[nH]n2)c1C	0.342%
CC(=O)NCC1CCC2(CCN(c3ncc(C(C)=O)c(C)n3)CC2)O1 (centres undefined)	56.7%
COc1ccccc1CC1CCCN(CCC#N)C1 (centres undefined)	9.32%
CC(=O)N1CCC(c2nccnc2-c2ccc(F)cc2)CC1	43.6%
C=C(C)COc1ccccc1C(=O)N1CCC(C(=O)NCC)C1 (centres undefined)	48.5%
CN1CCCN(C(=O)c2ccn3ccnc3c2)CC1	-60.7%
O=C([C@@H]1COC[C@H]2CN(C3CCOCC3)C[C@H]21)N1CCOCC1	-5.69%
O=C(c1ccncc1)N1CCCC1C1CCN(Cc2ccccc2)CC1 (centres undefined)	51.1%
CN(CCC#N)C(=O)CN1CCCC1c1cccs1 (centres undefined)	-85%
Cc1nn(CCC#N)c(C)c1CCC(=O)N(C)C	49.5%
c1csc(CN2CCOCC3(CCN(C4CCOCC4)C3)C2)c1 (centres undefined)	11.6%
COc1ccc(Oc2cccnc2)cc1CN1CCCC1	49.4%
COc1c(CNCc2ccnc(N3CCCC3)c2)c(C)nn1C	-8.3%
Cc1cnn(CCNCC(=O)N2CCN(c3ccccn3)CC2)c1	-0.613%
CN(Cc1ccc(F)cc1)C(=O)CN1CCOC(Cn2cccn2)C1 (centres undefined)	-4.16%
O=C1CN(S(=O)(=O)c2ccc(F)cc2)CC(O)CN1CC1CC1 (centres undefined)	4.07%
CCOCCCNC(=O)c1cc(OC)c2ccoc2c1	6.11%
CCCC(=O)NCCc1nc2cc(-c3ccc(OC)cc3)ncn2n1	-3%
CCOCCCn1c(NC(=O)c2ccc(C)nc2)nc2ccccc21	37.2%
CCC(CO)n1cnc2scc(C)c2c1=O (centres undefined)	1.19%
Cn1cccc1C(CNC(=O)c1ccc(F)cc1F)N1CCCCCC1 (centres undefined)	34.7%
c1cnc(N2CCc3onc(CN4CCCC4)c3C2)cn1	37.5%
Cc1ccccc1CN1CCN(C(C)c2nc(C3CC3)no2)CC1 (centres undefined)	5.7%
